Bioassay records (PubChem)
Sampled rows, rich in hits. Any-hit rate of the full collection: about 1.3%.
MCL1-BIM inh – MCL1-BIM-BH3 interaction inhibition (human); GST-MCL1 / FITC-Bim-BH3 fluorescence polarization; inhibition, % at 10.9 µM; 320,000 compounds, 0.68% hits; Q07820;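 active = inhibition above the mean inhibition of all tested compounds plus 3 SD, set per campaign, cut at about 40% in these data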;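 also: 0% = DMSO wells and 100% = unlabeled Bim-BH3 peptide control; higher means more loss of mP so more displacement of Bim peptide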
Target sequence (Q07820 whole entry, looked up): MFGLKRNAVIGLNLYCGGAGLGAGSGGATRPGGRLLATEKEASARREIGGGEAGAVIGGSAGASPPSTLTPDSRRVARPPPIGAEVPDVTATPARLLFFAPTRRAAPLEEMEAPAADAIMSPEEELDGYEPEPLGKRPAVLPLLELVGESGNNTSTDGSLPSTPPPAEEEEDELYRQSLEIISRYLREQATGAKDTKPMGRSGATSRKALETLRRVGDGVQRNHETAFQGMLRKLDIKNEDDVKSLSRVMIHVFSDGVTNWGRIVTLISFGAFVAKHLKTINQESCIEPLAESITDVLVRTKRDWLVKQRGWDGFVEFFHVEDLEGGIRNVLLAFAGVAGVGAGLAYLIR
C-LANA FP – inhibitors of KSHV LANA C-terminal domain DNA binding; 340,000 compounds, 0.078% hits; MBP-C-LANA/FAM-LBS DNA binding, fluorescence polarization; AID 504423; inhibition, % at 9 µM;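 active = highest replicate inhibition at or above 60% at 9 µM, even if other replicates fall short; inactive = all replicates below 60% inhibition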;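 also: 0% = neutral control wells and 100% = 4 µM acridine orange control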
BCLXL inh – blocks human Bcl-xL binding to Bim BH3 peptide. Q07817. GST-Bcl-xL / FITC-Bim BH3 peptide fluorescence polarization. inhibition, % at 10.9 µM. 320,000 compounds, 0.7% hits;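 active = inhibition above the mean of all tested compounds plus 3 SD, cutoff set per campaign, cut at about 30% in these data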;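 also: 0% = DMSO wells and 100% = unlabeled Bim-BH3 peptide competitor; inhibitors lower millipolarization by displacing the labeled peptide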
Target sequence (Q07817 whole entry, looked up): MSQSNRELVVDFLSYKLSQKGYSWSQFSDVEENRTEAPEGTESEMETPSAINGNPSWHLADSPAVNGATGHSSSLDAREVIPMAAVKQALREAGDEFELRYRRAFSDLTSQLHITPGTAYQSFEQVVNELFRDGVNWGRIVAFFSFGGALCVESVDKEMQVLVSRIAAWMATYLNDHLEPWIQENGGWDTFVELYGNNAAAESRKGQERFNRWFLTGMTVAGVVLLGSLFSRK
GLD-1 TGE inh – GLD-1-TGE RNA interaction inhibition (C. elegans); inhibition, % at 5.96 µM; purified GLD-1 + fluorescein TGE RNA, fluorescence polarization; AID 2280; 320,000 compounds, 0.44% hits; Q17339;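 active = percent inhibition above a per-plate cutoff, the plate mean of test compounds plus 3 SD, cut at about 30% in these data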;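 also: 0% = DMSO wells with GLD-1 and probe and 100% = wells lacking GLD-1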
Keap1 Nrf2 FP – disrupts human Keap1 binding to Nrf2 peptide. Keap1 Kelch-Nrf2 peptide fluorescence polarization, 1536-well. inhibition, % at 9.4 µM. 340,000 compounds, 0.15% hits; in the data active = inhibition above about 12%;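 also: human Keap1 Kelch domain with fluorescein labeled Nrf2 9mer peptide probe; 0% = neutral control wells and 100% = peptide positive control; higher means more block of Keap1 binding to Nrf2 peptide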
E coli Lon inh – inhibitors of E. coli Lon protease; P0A9M0; purified E. coli Lon protease, fluorescence polarization; inhibition, % at 7.94 µM; 360,000 compounds, 0.42% hits; in the data active = inhibition above about 13%, passing the limit was not always enough;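 also: 0% = enzyme with probe and DMSO and 100% = no enzyme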
An asterisk follows results filed as active; / = no result given.

SMILES | MCL1-BIM inh | C-LANA FP | BCLXL inh | GLD-1 TGE inh | Keap1 Nrf2 FP | E coli Lon inh
CC(C)c1cc(=O)oc2c3c4c(cc12)CCCN4CCC3 | 18 | 8 | 26 | 44* | -1 | -10
CN1CCc2c(sc(N)c2C(=O)O)C1 | 29 | -2 | 31* | 13 | 2 | -1
O=C(N/C(=C\c1ccco1)C(=O)N1CCCC1)c1ccccc1 | 41* | 1 | 40* | 7 | 0 | -5
COc1cc(C2C3=C(CC(C)(C)CC3=O)N(C)C3=C2C(=O)CC(C)(C)C3)cc(Br)c1O | 26 | 0 | 19 | 6 | 0 | -4
COC(=O)CC1=C(C(=O)OC)C(c2cccc(OCC(N)=O)c2)C(C#N)=C(N)O1 (stereo unspecified) | 33 | 4 | 32* | 16 | 4 | 1
O=C(Nc1ccccc1F)c1cc(-c2ccco2)nc2ccccc12 | 10 | 0 | 6 | 4 | -5 | -3
CNC(=O)/C(C#N)=C/c1c(N(Cc2ccccc2)Cc2ccccc2)nc2c(C)cccn2c1=O | 0 | 0 | 154* | 5 | -1 | -12
N#CC1(NC(=O)COC(=O)/C=C/c2ccc3ccccc3n2)CCCCC1 | -13 | -1 | 32* | 0 | -4 | -6
COc1ccc(NC(=O)c2cc(S(=O)(=O)N3CCCC3)ccc2C)cn1 | 42* | 4 | 35* | 29 | 1 | 9
Cc1cccn2c(=O)c(C=C(C#N)C#N)c(N3CCN(c4cccc(Cl)c4)CC3)nc12 | 43* | 1 | 39* | 20 | 0 | 3
Cc1ccc(NC(=O)COc2cccc(-n3cnnn3)c2)cc1S(=O)(=O)N1CCOCC1 | -4 | -1 | -4 | 0 | -3 | -20
O=C(CNC(=O)c1ccccc1)N/N=C/C=C/c1ccccc1 | 8 | 3 | 4 | -6 | -6 | 0
O=C(C1=NN(c2ccccc2)C2C(=O)N(c3ccc(Cl)cc3)C(=O)C12)c1ccccc1 (stereo unspecified) | 39 | 4 | 46* | 23 | -4 | -25
COc1cc2[nH]c(=S)nc(NCc3ccccc3)c2cc1OC | -1 | 0 | 3 | -1 | 2 | 6
O=C(/C=C/c1cccs1)N1CCC2(CC1)Oc1ccc(F)cc1C(=O)C21CC(c2ccc(Cl)cc2)=NO1 (stereo unspecified) | -4 | -2 | 31* | -4 | -4 | 12
Cc1ccc(S(=O)(=O)N(CC(=O)N2CCC(C)CC2)Cc2ccccc2F)cc1 | 0 | -1 | -3 | 3 | -3 | 1
CCN(CC)c1ccc2c(c1)C(=O)N(C)C2=O | 28 | 2 | 27 | 20 | -3 | 4
Oc1ccc(C2Nc3cccc4cccc(c34)N2)c(O)c1 | 16 | 0 | 12 | 2 | -2 | 12
O=C(O)C1Nc2c(C(F)(F)F)ccc(Cl)c2C2C=CCC12 (stereo unspecified) | 48* | 4 | 38* | 15 | 1 | 0
Cc1c(S(=O)(=O)c2ccccn2)c(N)n(Cc2ccccc2)c1C | 47* | / | 55* | 22 | / | -21
C[C@@H]1CCCCO[C@@H](CN(C)C(=O)Nc2ccc3c(c2)OCO3)[C@@H](C)CN([C@H](C)CO)C(=O)c2cc(N(C)C)ccc2O1 | / | / | / | / | / | 0
Cn1c(-c2ccc([N+](=O)[O-])cc2)nc2ccccc21 | -5 | -1 | 3 | 6 | -4 | 5
Cc1cc(NCCCCO)n2c(nc3ccccc32)c1C#N | 0 | 1 | 5 | 0 | -3 | -12
O=C1CC(=O)N(Cc2ccco2)C(=O)N1 | -16 | 94* | -41 | -78 | -18 | -174
CC(=O)[C@H]1[C@@H]2C(=O)N(c3cccc(Cl)c3)C(=O)[C@@H]2[C@H]2c3ccccc3C=CN21 | 51* | 2 | 61* | 34* | 5 | -18
SMILES | MCL1-BIM inh | C-LANA FP | BCLXL inh | GLD-1 TGE inh | Keap1 Nrf2 FP | E coli Lon inh
O/N=C/c1cc2ccccc2n1Cc1ccccc1F | 1 | -1 | 2 | 6 | -2 | -17
Nc1nnc(SCC(=O)OCC(=O)NC23CC4CC(CC(C4)C2)C3)s1 | 10 | -2 | 4 | 4 | -3 | -4
O=C(N[C@@H](Cc1ccc(O)cc1)C(=O)O)c1ccc(C(F)(F)F)cc1 | 4 | 1 | 1 | 5 | -3 | -4
Nc1ccc(S(N)(=O)=O)cc1N | 38 | -1 | 33* | 1 | -2 | -33
CC(=O)N1c2ccc3ccccc3c2C2C=CCC2C1c1ccc(Br)cc1 (stereo unspecified) | 32 | / | 37* | 41* | / | /
Oc1c(Cl)cc(Cl)cc1Sc1cc(Cl)cc(Cl)c1O | 53* | / | 20 | -2 | / | /
O=C(CSc1nnc(-c2ccncc2)n1CC1CCCO1)Nc1nccs1 (stereo unspecified) | 2 | -2 | -2 | 47* | -8 | 2
c1coc(CN(Cc2ccco2)c2ncnc3c2oc2ccccc23)c1 | 6 | -1 | 3 | 4 | -6 | -3
Nc1ccc(Oc2ccccc2F)nc1 | 8 | 2 | 14 | 32* | -7 | -19
Cc1ccc2c(c1)CC1(CN2C)C(=O)OC2(CCCCC2)OC1=O | 6 | 1 | 33* | 5 | -1 | 5
Cc1cc2ccccc2n1CCNC(=O)C(C)Oc1ccccc1 (stereo unspecified) | 13 | 1 | 15 | 11 | -4 | 24*
CN1CCc2c(sc3c2C(=O)NC(c2ccccc2)N3)C1 (stereo unspecified) | 34 | 7 | 41* | 5 | -4 | -64
CCn1nc(NC(=O)CC(C)C)c2cc3cccc(C)c3nc21 | 1 | 0 | 137* | 7 | 3 | -3
Cn1cccc1/C=N/NC(=O)Cc1cccc2ccccc12 | -14 | 1 | 0 | 0 | -2 | -4
O=C1NC[C@H](CCCCN2C[C@H](Cc3ccccc3)N(CCC3CCCCC3)C(=O)C2=O)N(CCc2ccccc2)C1=O | / | / | / | / | / | -8
Nc1nccc(N2CCCCC2)n1 | / | / | / | / | / | -1
CCCCOc1ccc(Nc2cc(Cl)ccc2C(=O)O)cn1 | 36 | 2 | 37* | 17 | 5 | -5
